Shown are actives, neighbours in structure and some others; about 2.6% of the full set was active somewhere.
PABP FP inh – PABP-poly(A) binding inhibition; 290,000 tested, 1% active; P11940; PABP-poly(A) RNA binding, fluorescence polarization; calls only at 35 µM; AID 2014;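 also: calls also rest on retests at 20 µM and on dose response follow-up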
ABCB6 inh MLPCN – blocks the human ABCB6 transporter; fluorescence ratio to DMSO, % at 10 µM; K562-ABCB6 porphyrin accumulation, flow cytometry, 1 h; active compounds read low; 360,000 tested, 0.19% active; AID 602162;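 active = fluorescence ratio to DMSO below 75%, the collection mean minus 3 SD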;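 also: signal is porphyrin accumulated inside mitochondria; lower ratio means ABCB6 inhibition with less porphyrin fluorescence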
AI-2 QS mod – modulators of Vibrio harveyi AI-2 quorum sensing system; AID 2094; 300,000 tested, 0.4% active; activity change, % at 7.5 µM; Vibrio harveyi JMH597 AI-2 luminescence/OD600 ratio, 9 h; active compounds read low; strain lacks LuxN and CqsS sensors; 0 = neutral-control median; in the data active = activity change below about -75%, passing the limit was not always enough;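 also: luminescence divided by OD600 gain over 9 h not by final OD600 alone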
MLLE-PAM2 inh – inhibitors of microRNA-mediated deadenylation, human PABP1 MLLE binding; GST-MLLE / FITC-PAM2 fluorescence polarization; inhibition, % at 20 µM; 360,000 tested, 0.36% active; AID 588489; in the data active = inhibition above about 35%, passing the limit was not always enough
eIF4H FP inh – inhibitors of RNA binding by human eIF4H. Q15056. eIF4H fluorescence polarization binding assay. inhibition, % at 35 µM. 290,000 tested, 0.94% active. AID 2012;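 also: calls also rest on retests at 20 µM and on dose response follow-up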
PHOSPHO1 block – blocks human PHOSPHO1 phosphatase activity. Q8TCT1. recombinant PHOSPHO1, absorbance phosphatase assay. inhibition, % at 13.3 µM. 290,000 tested, 1.1% active; in the data active = inhibition above about 60%
Target sequence (Q8TCT1 whole entry, looked up): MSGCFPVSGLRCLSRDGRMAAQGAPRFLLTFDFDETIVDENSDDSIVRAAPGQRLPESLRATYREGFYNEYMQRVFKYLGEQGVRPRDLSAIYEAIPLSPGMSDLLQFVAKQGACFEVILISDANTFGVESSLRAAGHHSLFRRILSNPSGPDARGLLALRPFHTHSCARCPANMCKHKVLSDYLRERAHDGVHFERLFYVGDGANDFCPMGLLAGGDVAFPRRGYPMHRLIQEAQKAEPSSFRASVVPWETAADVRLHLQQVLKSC
Of the large screens only hits and unclear results are named; the others gave an inactive call. Unless noted, no rule for the calls is given here.

COc1ccc(-c2cc(CNc3nc(NCc4ccccc4OC)nc4ccsc34)on2)cc1	none (no result: PABP FP inh, AI-2 QS mod, eIF4H FP inh, PHOSPHO1 block)
CCCOc1ccc(OCCSc2ncccn2)cc1	none
N#C/C(=C(/O)c1ccc(-c2cccc([N+](=O)[O-])c2)o1)c1nc2ccccc2s1	PABP FP inh active, eIF4H FP inh 69
Cc1ccc2nc(N3C(=O)C(O)=C(C(=O)c4ccco4)C3c3cccs3)sc2c1 (stereo not given)	PHOSPHO1 block 86.2
CCCCCN(C(=O)CCC(=O)OCc1ccccc1F)c1c(N)n(CCCC)c(=O)[nH]c1=O	none (no result: PABP FP inh, eIF4H FP inh, PHOSPHO1 block)
COc1cc(OC)cc(C(=O)c2c(C)c(C#N)c3ccccn23)c1	none
CCc1nc2c(OCc3ccccc3C)cccn2c1N(C)C(=O)c1ccc(C)cc1	none (no result: PABP FP inh, AI-2 QS mod, eIF4H FP inh, PHOSPHO1 block)
Cn1c(SCC(=O)NC(=O)NCc2ccco2)nnc1-c1ccccc1	PABP FP inh active, eIF4H FP inh 92, PHOSPHO1 block 64
COC(=O)c1c(NC(=O)CN2C(=O)NC3(CCC(C)CC3)C2=O)sc2c1CCC2 (stereo not given)	none (no result: PABP FP inh, AI-2 QS mod, eIF4H FP inh, PHOSPHO1 block)
O=S(=O)(NCc1nc2ccccc2[nH]1)c1ccccc1	PHOSPHO1 block 73
CNC(=O)c1ccsc1NC(=O)c1sc2ccccc2c1Cl	PABP FP inh active, eIF4H FP inh 54
Nc1cccn2c(-c3ccc(Cl)cc3)cnc12	eIF4H FP inh inconclusive
Cc1ccc(NC(=O)CN2C(=O)S/C(=C/c3ccncc3)C2=O)cc1	MLLE-PAM2 inh 48
Cc1ccc(-c2ccc(SCC(=O)NC3CCCC3)nn2)cc1	none
C=CCSC1=N/C(=C\C=C\c2ccco2)C(=O)S1	PABP FP inh active, eIF4H FP inh 96, PHOSPHO1 block 70
O=C(CNCCc1ccc(Cl)cc1Cl)NCc1ccco1	PHOSPHO1 block 63
CCOc1cc2c(C#N)c(N3CCCCC3)nc(N)c2c(N)n1	none
Cn1cnnc1SCC(=O)Nc1sc2c(c1C(N)=O)CCC2	PABP FP inh active, eIF4H FP inh 76.1
Cn1nc(C(C)(C)C)cc1NC(=O)C1(C)CCN1C(=O)CC(c1ccccc1)c1ccccc1 (stereo not given)	none (no result: PABP FP inh, AI-2 QS mod, eIF4H FP inh, PHOSPHO1 block)
Cc1cc(C(=O)CSc2nnc(N)s2)c(C)n1Cc1cccs1	PABP FP inh active
COc1ccc(-c2nnc(NC(=O)c3ccc([N+](=O)[O-])o3)o2)c(OC)c1	AI-2 QS mod -88.3
COc1ccc(NC(=O)COc2ccccc2)c(OC)c1	none
CCCCCNC(=O)CC1Nc2c3ccccc3nc(=S)n2C1=O (stereo not given)	PHOSPHO1 block 65
Nc1nnc(SCC(=O)c2ccc3ccccc3c2)s1	PHOSPHO1 block 75.3 (no result: MLLE-PAM2 inh)
CCc1ccc(NC(=O)CN(C)S(=O)(=O)c2ccc3[nH]c(=O)oc3c2)cc1	none
N#CC(C(=O)NCCc1ccccc1)c1nc2ccccc2nc1N1CCCCC1 (stereo not given)	none
O=C(Nc1ccc(F)cc1F)NC1CCCCCCC1	PHOSPHO1 block 61.0
CSCCC(NC(=O)c1cc(CC(C)C)oc1C)C(=O)O (stereo not given)	none
Cc1cc(C)nc(SC/C=C/c2ccccc2)n1	none
Cc1cc(C(=O)OCC(=O)Nc2ccc(F)cc2)c(C)o1	AI-2 QS mod -82
COC(=O)[C@@]1(Sc2ccc(C)cc2)CC(=O)N[C@@H]1c1ccc(C(F)(F)F)cc1	none (no result: PABP FP inh, AI-2 QS mod, MLLE-PAM2 inh, eIF4H FP inh, PHOSPHO1 block)
CCOC(=O)COc1ccc(S(=O)(=O)NCC2CCCO2)cc1 (stereo not given)	PHOSPHO1 block 197
COc1cc(OC)cc(C(=O)Nc2nnc(NC(=S)Nc3ccccc3)s2)c1	none
COc1ccc2[nH]cc(CCNC(=O)/C=C/[C@H]3O[C@@H](n4cnc5c(NC(=O)c6ccccc6)ncnc54)[C@H](O)[C@@H]3O)c2c1	none (no result: PABP FP inh, AI-2 QS mod, eIF4H FP inh, PHOSPHO1 block)
CN(C1CCCCC1)S(=O)(=O)c1ccc(S(=O)(=O)N2CCCC2)cc1	none
CCOC(=O)c1sc(N)c(C#N)c1CSc1nnc(C2CCCCC2)n1N	PHOSPHO1 block 88
CCOC(=O)C1=C(C)Nc2sc(C(=O)c3ccc(C)cc3)c(N)c2C1c1ccc(C(=O)OC)cc1 (stereo not given)	PABP FP inh active
COCCCN1C(=O)C(CC(=O)NC2CCCC2)CC(C(=O)N(C(C)C)C(C)C)=C1C (stereo not given)	none (no result: PABP FP inh, AI-2 QS mod, eIF4H FP inh, PHOSPHO1 block)
O=C(/C=C/[C@H]1O[C@@H](n2cnc3c(NC(=O)c4ccccc4)ncnc32)[C@H](O)[C@@H]1O)NCC1CCCCC1	none (no result: PABP FP inh, AI-2 QS mod, eIF4H FP inh, PHOSPHO1 block)
Nc1scc2c(C(=O)N/N=C/c3ccc(Cl)cc3)nn(-c3ccccc3)c(=O)c12	PHOSPHO1 block 101.1
COC(=O)c1ccc(NS(=O)(=O)c2ccc3[nH]c(=O)oc3c2)cc1	eIF4H FP inh 65.5
CCOC(=O)c1[nH]c2ccc(OC)cc2c1NC(=O)CCN1CCC(C)CC1	PHOSPHO1 block 71.3 (no result: ABCB6 inh MLPCN, MLLE-PAM2 inh)
CC1CCN(c2ccc(NC(=S)NC(=O)c3ccc(-c4cccc([N+](=O)[O-])c4)o3)cc2)CC1	MLLE-PAM2 inh 40
O=C1O[C@@H](c2ccccc2)C[C@@H](O)C(=O)CCCc2ccccc21	none (no result: PABP FP inh, AI-2 QS mod, MLLE-PAM2 inh, eIF4H FP inh, PHOSPHO1 block)
CCNC(=O)C1(C)CCCN(C(=O)c2nc3ccccc3s2)C1 (stereo not given)	none (no result: PABP FP inh, AI-2 QS mod, eIF4H FP inh, PHOSPHO1 block)
N/N=C1\CCCc2c1[nH]c1ccc([N+](=O)[O-])cc21	PHOSPHO1 block 88.2
O=C(O)c1cc(O)c2c(c1)[C@H]([C@H]1c3cc(C(=O)O)cc(O)c3C(=O)c3c(O[C@@H]4O[C@H](CO)[C@@H](O)[C@H](O)[C@H]4O)cccc31)c1cccc(OC3O[C@H](CO)[C@@H](O)[C@H](O)[C@H]3O)c1C2=O (stereo not given in full)	MLLE-PAM2 inh 51.9 (no result: PABP FP inh, eIF4H FP inh, PHOSPHO1 block)
CCOCc1cnc(C)nc1NCC(=O)c1c(C)n(C)c2ccc(OC)cc12	PHOSPHO1 block 92
Cc1ccc(-c2c(C#N)c(N)nc3c2CCCCC3)o1	PABP FP inh active, eIF4H FP inh 63
O=S1(=O)CC=C(CSC(=S)NC2CCS(=O)(=O)C2)C1 (stereo not given)	AI-2 QS mod -82.7
Cc1cccc2cc3c(N)c(C#N)sc3nc12	PHOSPHO1 block 64
Cc1ccccc1NC(=O)Nc1nnc([C@@H]2C[C@H](O)[C@@H](CO)O2)s1	none (no result: PABP FP inh, AI-2 QS mod, eIF4H FP inh, PHOSPHO1 block)
CC1(C(=O)NS(=O)(=O)c2ccc(C#N)cc2)CCN1C(=O)C1CCCCC1 (stereo not given)	none (no result: PABP FP inh, AI-2 QS mod, eIF4H FP inh, PHOSPHO1 block)
CN(c1cccc(NC(=O)Nc2cccc(Cl)c2)c1)S(C)(=O)=O	none
COc1ccc(N2CSC3=C(C#N)C(c4ccc(OC)c(OC)c4)CC(=O)N3C2)c(OC)c1 (stereo not given)	none
COc1ccc(/C=C/C(=O)NC(=S)NNC(=O)c2cccs2)cc1	eIF4H FP inh 5.9
Cn1ncc(C(N)=O)c1NC(=S)NC(=O)c1ccc(Br)o1	PHOSPHO1 block 80
CCN(CC(=O)Nc1c(F)cccc1F)C(=O)CSCc1c(C)noc1C	none (no result: PABP FP inh, eIF4H FP inh, PHOSPHO1 block)
Cc1sc2c(c1C)C(=O)NC(c1cccc(O)c1)N2 (stereo not given)	PHOSPHO1 block 100 (no result: ABCB6 inh MLPCN, MLLE-PAM2 inh)
CCCCNC(=O)CC1Nc2ccccc2NC1=O (stereo not given)	none
Cc1ccc(-c2nc(NC(=O)CSc3cc(C)c4ccccc4n3)ns2)cc1	PHOSPHO1 block 60

Screening data as filed in PubChem BioAssay.
